# Compound activity as filed in PubChem.
# RORgamma inh – blocks mouse ROR gamma transcriptional activity; P51450; AID 2551; Drosophila S2 Gal4-RORgamma UAS-luciferase reporter, 20 h; Potency, µM (doses to about 53.6 µM), for the others: at the highest dose activity change, negative = inhibition, hits mostly inhibitors; 5.4% of 310,000 active; further: nearly all actives have a fitted effect of over 60% in size
# Target sequence (P51450 whole entry, looked up, the tested form may be a part): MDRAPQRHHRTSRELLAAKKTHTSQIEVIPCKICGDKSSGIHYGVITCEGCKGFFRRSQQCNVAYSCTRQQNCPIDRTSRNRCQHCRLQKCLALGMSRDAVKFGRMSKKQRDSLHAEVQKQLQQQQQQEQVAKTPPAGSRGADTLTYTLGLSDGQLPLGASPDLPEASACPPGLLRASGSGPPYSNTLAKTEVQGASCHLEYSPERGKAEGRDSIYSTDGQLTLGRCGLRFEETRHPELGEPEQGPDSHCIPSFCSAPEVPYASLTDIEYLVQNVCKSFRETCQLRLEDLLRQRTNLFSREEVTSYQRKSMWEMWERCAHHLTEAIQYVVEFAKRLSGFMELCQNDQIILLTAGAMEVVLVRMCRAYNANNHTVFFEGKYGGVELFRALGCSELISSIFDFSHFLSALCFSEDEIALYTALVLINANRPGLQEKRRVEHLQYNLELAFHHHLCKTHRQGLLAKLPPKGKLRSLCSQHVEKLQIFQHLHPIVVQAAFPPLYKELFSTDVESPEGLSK
#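 A Gal4/UAS one-hybrid system in insect cells: metallothionein-promoter Gal4–ROR gamma fusion plus Photinus luciferase reporter. Copper sulfate 700 uM final, 20 hr ambient incubation, luminescent detection after 10 min with reagent.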
# VP16 counter – inhibits Gal4-VP16 luciferase reporter, ROR gamma counter-screen | 3.5% of 310,000 active | Drosophila S2 Gal4-VP16 UAS-luciferase, luminescence, 20 h | AID 2546 | Potency, µM (top dose mostly 53.6 µM), inactives show at the top dose activity, negative = inhibition, usual class: inhibitors;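 further: Gal4-VP16 expression switched on by copper sulfate through the metallothionein promoter; nearly all actives have a fitted effect of over 50% in size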
# TDP1 cell CPT – growth inhibition of DT40 Tdp1-/-;hTDP1 cells with camptothecin (screen for TDP1 inhibitors); chicken DT40 Tdp1-/-;hTDP1 cells + 20 nM CPT, ATP luminescence, 48 h; AID 686979; 12% of 420,000 active; Potency, µM (doses to about 46.2 µM), without a hit: at the top dose activity change, negative = growth inhibition, most hits filed as inhibitors; further: nearly all actives have a fitted effect of over 55% in size
#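 Chicken DT40 Tdp1-/- cells stably complemented with human TDP1 were seeded at 400 cells/well in medium containing 20 nM camptothecin, exposed to pin-transferred compounds, and grown at 37 °C for at least 48 hr. Viability was read as ATP luminescence.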
# TDP1 inh – blocks human tyrosyl-DNA phosphodiesterase 1; Potency, µM (titrated, usually from 130 µM), for inactives: at the highest dose activity change, negative = inhibition, most hits filed as inhibitors; 0.28% of 350,000 active; recombinant TDP1, AlphaScreen DNA substrate cleavage; further: nearly all actives have a fitted effect of over 40% in size
#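 E. coli-derived human Tdp1, 1 nM final. Cpd preinc 15 min RT; substrate 15 nM final, 5 min RT; AS bead mix 10 ug/ml final, 10 min RT. Signal loss = tyrosine-FITC cleavage. No-enzyme wells = max signal.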
# DT40 TDP1 no CPT – qHTS for Inhibitors of human tyrosyl-DNA phosphodiesterase 1 (TDP1): qHTS in cells in absence of CPT; DT40 Tdp1-/- hTDP1 cells, no CPT, ATP luminescence, 48 h; Potency, µM (top dose mostly 46.2 µM), for the others: at the highest dose activity change, negative = growth inhibition, hits mostly inhibitors; 15% of 420,000 active; further: nearly all actives have a fitted effect of over 55% in size
#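 Cells were dispensed at 400 per well, compounds added by pin tool, plates incubated ≥48 hr at 37 °C, then CellTiter-Glo added for 30 min at room temperature before luminescence reading. Line: DT40 Tdp1-/- complemented with hTDP1; camptothecin omitted.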
# Starred values were filed as active, the others as inactive; ? = inconclusive; · = no result given; [ ] = remark or other dose. Hits are enriched below; roughly 19% of the tested compounds scored in any of these assays. The call rests on the fitted dose curve; in most records, active means well fitted curve in the direction sought with a large enough effect; inconclusive means small, poorly fitted or top-dose-only effect, or another doubt; inactive means no such curve, though single readings can be large; an effect the other way counts as inactive or inconclusive. On the % scale 0 is the no-effect control and ±100 the full control effect; potency means the concentration at half of the fitted maximal effect.
SMILES,RORgamma inh,VP16 counter,TDP1 cell CPT,TDP1 inh,DT40 TDP1 no CPT
COCCCNC(=O)COc1ccc(S(=O)(=O)NCc2ccccc2)cc1Cl,2.4%,-1.6%,-26.7%,5.1%,?
COC(=O)c1sc2nc(-c3ccccc3)nc(N3CCN(C)CC3)c2c1C,-5.4%,1.2%,?,4.3%,25.9µM*
CCC(C)c1ccc(S(=O)(=O)N2CCN(C(C)C(=O)NC3CCCC3)CC2)cc1 (stereo unspecified),·,·,14.6µM*,1.6%,?
Clc1ccc(CN2C3=NCCCN3c3ccccc32)cc1Cl,-11.9%,3.1%,-119.5%,0.0%,14.6µM*
Cn1cccc1C(=O)c1ccc(Cl)cc1Cl,-19.1%[10 µM],1.7%,5.2%,2.0%,-20.3%
COC(=O)C1=CNC=C(C(=O)OC)C1c1ccc(Cl)cc1,-11.8%,16.8%,-11.6%,5.5%,-22.7%
COc1cc(C(=O)O/N=C(\N)Cc2ccc([N+](=O)[O-])cc2)cc(OC)c1OC,-17.7%,?,3.66µM*,2.9%,14.6µM*
CC(=O)N1CCN(S(=O)(=O)c2cccc(C(=O)NNC(=O)COc3c(C)cccc3C)c2)CC1,·,·,6.6%,-6.7%,1.9%
On1c2c(c3c4nonc4ccc31)CCCC2,?,22.4µM*,·,-5.0%,·
Cc1c(C)c2ccc(OCC(=O)NCCCn3ccnc3)cc2oc1=O,-34.5%,0.1%,12.4%,4.4%,-21.6%
S=C(NCc1cccs1)Nc1ccc(Br)cc1Cl,?,-18.7%,-16.5%,3.7%,7.3%
Cc1cc(C)cc(NC(=O)C2C3C=CC4(O3)C2C(=O)N(CCN2CCCCC2)C4C(=O)NC2CCCCC2)c1 (stereo unspecified),1.2%,-18.6%,-3.9%,9.9%,-22.7%
COc1cccc(N2CCN(S(=O)(=O)c3cn(C)cn3)CC2)c1,-3.4%,-16.1%,-3.0%,-2.5%,18.4%
COC(=O)c1ccc(NC(=O)C(=O)c2c[nH]c3ccccc23)cc1,-11.9%,5.9%,-0.9%,·,-18.2%
Cc1ccc2cc(CCNC(=O)C(=O)c3c[nH]c4ccccc34)c(=O)[nH]c2c1,-3.2%,-1.5%,-21.8%,1.8%,?
CC1CCc2cc(F)cc3c(O)c(C(=O)NCCN(C)C)c(=O)n1c23 (stereo unspecified),-22.3%,3.9%,20.6µM*,·,18.4µM*
Cc1cc2nc(CCN3CCOCC3)n(S(=O)(=O)c3ccc(C(C)(C)C)cc3)c2cc1C,12.1%,1.3%,18.4µM*,2.4%,?
CCNC(=S)NNC(=O)Nc1ccccc1,-35.1%,4.7%,-9.7%,5.7%,-4.6%
Cc1ccc([C@@H]2[C@@H]3C(=O)N(c4ccccc4)C(=O)[C@@H]3[C@]3(C)C(=O)N(Cc4ccccn4)CC(=O)N23)o1,-18.6%,6.4%,-15.4%,·,-3.3%
CCN(CC)S(=O)(=O)c1ccc(C(=O)NC2CC(=O)N(c3ccc(OC)c(OC)c3)C2)cc1 (stereo unspecified),·,·,0.7%,7.8%,-23.6%
Cc1cc(C)nc(N2CCC(C(=O)NCc3ccccc3)CC2)n1,17.8%,5.8%,-1.8%,-3.2%,0.7%
O=C(Nc1ccc(C(O)c2ccccc2)cc1)[C@@H]1O[C@H](CO)[C@@H](O)[C@H]1O (stereo partly specified),·,·,7.8%,·,1.1%
CC(Sc1nn(-c2ccc(F)cc2)c(=S)s1)C(=O)c1c(N)n(C)c(=O)n(C)c1=O (stereo unspecified),·,·,?,-8.2%[0.505 µM],13µM*
NS(=O)(=O)C#Cc1ccccc1,5.62µM*,?,·,6.2%,·
COc1ccccc1-c1c(C(F)(F)F)oc2cc(OC(=O)c3ccccc3[N+](=O)[O-])ccc2c1=O,-12.5%,2.1%,?,5.9%,25.9µM*
SMILES,RORgamma inh,VP16 counter,TDP1 cell CPT,TDP1 inh,DT40 TDP1 no CPT
CCOc1ccccc1NC(=O)c1nnn(CC(=O)Nc2ccc(OC)c(OC)c2)c1N,·,·,-6.5%,6.3%,3.3%
CC(NCC(=O)Nc1ccccc1C(=O)NC1CC1)c1ccc(S(N)(=O)=O)cc1 (stereo unspecified),·,·,-12.6%,2.2%,1.0%
CCC(=O)N1CCN(c2ccc(NC(=O)c3ccc([N+](=O)[O-])o3)cc2Cl)CC1,10µM*,-11.4%,0.82µM*,-1.3%,5.17µM*
Cc1ccccc1CN(c1ccc(C(=O)N2CCCC2)cc1)S(C)(=O)=O,3.0%,-7.2%[0.365 µM],-20.5%,5.3%,-12.1%
O=C(/C=C/c1ccco1)NC(=S)Nc1nc(-c2ccc3ccccc3c2)cs1,7.94µM*,?,3.26µM*,5.3%,4.11µM*
COc1ccc(C(NC(=O)c2cccnc2)c2cc(Cl)c3cccnc3c2O)cc1OC (stereo unspecified),2µM*,3.98µM*,18.4µM*,8.3%,18.4µM*
COc1ccc(NC(=O)CN(C)C(=O)C2CSC3(C)CCC(=O)N23)cc1 (stereo unspecified),·,·,-1.6%,0.0%,-12.6%
C[C@H](CO)N1C[C@H](C)[C@@H](CN(C)CC2CCCCC2)Oc2c(NC(=O)CCC(F)(F)F)cccc2C1=O,·,·,20.6µM*,2.7%,14.6µM*
CCCS(=O)(=O)Nc1cccc(-c2nc3cccnc3s2)c1,2.4%,-5.8%,-26.1%,0.0%,?
O=C(CCN1C(=O)c2ccccc2C1=O)NCc1ccncc1,4.0%,-7.7%,-20.0%,9.3%,-6.8%
N/C(Cc1ccc([N+](=O)[O-])cc1)=N\OC(=O)c1cccc(Br)c1,-31.4%,-10.5%[10 µM],14.6µM*,5.4%,?
O=C(c1ccccc1)N(NC(=O)C(O)(c1ccccc1)c1ccccc1)c1cccc(F)c1,-6.9%,-1.7%,?,2.7%,?
Cc1[nH]c2ccccc2c1C(c1c[nH]c2ccccc12)c1c(C)[nH]c2ccccc12,·,·,?,·,15.8µM*
CCOc1ccc(C(=O)NC(=S)Nc2ncccc2C)cc1[N+](=O)[O-],-1.0%,-0.5%,?,-2.7%,?
CCc1nnc(NC(=O)CSc2nnc(-c3ccco3)o2)s1,11.2µM*,?,-2.2%,0.0%,-4.6%
Nc1ccc2cccc(O)c2c1,·,·,?,·,13µM*
Cc1ccccc1OCC(=O)NCC(=O)OCC(=O)c1ccc2c(c1)CCCC2,·,·,-28.5%,1.1%,-10.4%
CCOc1ccc(-c2cc3nc(C4CCN(C(=O)OC(C)(C)C)CC4)c(C(=O)Nc4ccc(C)c(F)c4)cn3n2)cc1,·,·,9.2µM*,-1.3%,7.31µM*
CCOc1ccc(N2C(=O)CC(NCCc3c[nH]c4ccccc34)C2=O)cc1 (stereo unspecified),39.1%,-3.9%,1.5%,-5.1%,-9.9%
Cc1noc(C)c1-c1nc(NCc2cccs2)c2ccccc2n1,-27.2%,-10.5%,?,·,23.1µM*
COc1ccc(CNC(=O)c2cc(-c3ccc(Br)s3)nc3ccccc23)c(OC)c1,·,·,?,1.8%,14.6µM*
CCCCCC(=O)N1C[C@H](n2cc(COC(=O)c3ccccc3)nn2)[C@@H](O)C[C@@H]1c1ccc(Cl)cc1,·,·,?,·,16.4µM*
COc1ccc(CCNC(=O)C2CCC(=O)N(C3CC3)C2)c(OC)c1 (stereo unspecified),13.1%,3.4%,-0.4%,2.8%[56.1 µM],1.0%
O=C(/C=C\c1ccco1)Nc1nc(-c2ccccc2)cs1,?,-18.5%,18.1%,0.0%,-16.8%
Clc1nnc(N/N=C/c2ccccc2)c2ccccc12,10µM*,?,?,8.0%,?
